CIT2 TOR yeast – modulators of TOR pathway CIT2-GFP in S. cerevisiae; 320,000 compounds, 0.065% hits; AID 2029; GFP response vs DMSO, % at 10 µM; S. cerevisiae CIT2-GFP strain, flow cytometry, 3 h; 100 means same as DMSO wells;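 active = GFP response relative to DMSO above a set limit, near the screen mean plus 3 SD, cut at about 150% in these data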;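 also: ratio of well median GFP fluorescence to mean of DMSO wells on the plate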
MEP2-GFP yeast – yeast TOR pathway MEP2-GFP modulation | S. cerevisiae MEP2-GFP strain, flow cytometry GFP, 3 h; 100% = DMSO control level | GFP response vs DMSO, % at 10 µM | 330,000 compounds, 0.51% hits;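 active = GFP response versus DMSO above a set limit, roughly screen mean plus 3 SD, cut at about 180% in these data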;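 also: median GFP fluorescence of the barcode-gated MEP2-GFP cells per well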
RPL19A TOR yeast – yeast TOR pathway RPL19A-GFP modulation. percent response vs DMSO, % at 10 µM. 330,000 compounds, 0.3% hits. AID 2025. S. cerevisiae RPL19A-GFP strain, flow cytometry, 3 h; stronger effect = lower value;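 active = percent response vs DMSO below 50%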;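 also: median channel GFP fluorescence of the barcoded RPL19A-GFP strain; lower means less RPL19A-GFP as with rapamycin TOR inhibition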
LAP4 TOR yeast – yeast TOR pathway LAP4-GFP modulation; S. cerevisiae LAP4-GFP multiplex, flow cytometry GFP, 3 h; median GFP as percent of DMSO wells; GFP response vs DMSO, % at 10 µM; 320,000 compounds, 0.34% hits;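 active = GFP response vs DMSO above a set limit, about the screen mean plus 3 SD, cut at about 150% in these data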
AGP1-GFP MLPCN – yeast TOR pathway AGP1-GFP modulation; S. cerevisiae AGP1-GFP multiplex flow cytometry, 3 h; GFP as percent of DMSO wells; GFP response vs DMSO, % at 10 µM; 320,000 compounds, 0.02% hits;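 active = GFP response relative to DMSO above a set limit, near screen average plus 3 SD, cut at about 150% in these data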;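 also: median GFP channel fluorescence of the gated AGP1 strain per well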
LAP4-GFP pick2 – second confirmation of modulators of TOR reporter LAP4-GFP in yeast | shares compounds with LAP4 TOR yeast | S. cerevisiae LAP4-GFP strain, flow cytometry GFP, 3 h | GFP response vs DMSO, % at 10 µM | 590 compounds, 20% hits | AID 2621;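 active = GFP signal as percent of the solvent control above about 150%, meaning raised reporter expression, limit read from the data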
MEP2-GFP pick2 – reconfirmed MEP2-GFP TOR pathway modulator in yeast; shares compounds with LAP4 TOR yeast; S. cerevisiae MEP2-GFP strain, flow cytometry GFP, 3 h; GFP response vs DMSO, % at 10 µM; 590 compounds, 10% hits; AID 2622;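 active = GFP signal above 150% of the solvent control wells, that is a rise of more than half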;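 also: median channel GFP fluorescence of all gated yeast cells per well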
RPL19A GFP CP2 – second confirmation of modulators of TOR reporter RPL19A-GFP in yeast. 590 compounds, 3% hits. GFP response vs DMSO, % at 10 µM. shares compounds with LAP4 TOR yeast. S. cerevisiae RPL19A-GFP strain, flow cytometry GFP, 3 h; stronger effect = lower value; 100% means same as DMSO wells;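 active = under 65% GFP response relative to DMSO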;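 also: median GFP channel fluorescence per well over the all cells gate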
CIT2-GFP pick2 – second confirmation of modulators of TOR reporter CIT2-GFP in yeast. shares compounds with LAP4 TOR yeast. S. cerevisiae CIT2-GFP strain, flow cytometry GFP, 3 h; DMSO control wells read 100%. GFP response vs DMSO, % at 10 µM. 590 compounds, 8% hits. AID 2624;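 active = GFP response vs DMSO above about 150%, limit read from the data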;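 also: median green fluorescence per well over all gated yeast cells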
AGP1 GFP CP2 – second confirmation of modulators of TOR reporter AGP1-GFP in yeast. shares compounds with LAP4 TOR yeast. 590 tested, under 10 active. S. cerevisiae AGP1-GFP strain, flow cytometry GFP, 3 h. percent response vs DMSO, % at 10 µM;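 active = over 150 percent of DMSO response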;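 also: median GFP channel fluorescence over all cells without mother daughter split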
Yeast autofluor – yeast s288c autofluorescence artifact, counter-screen; fluorescence change (kMESF span) at 33 µM; 610 tested, under 10 active; AID 2757; shares compounds with LAP4 TOR yeast; S. cerevisiae s288c, 520 nm autofluorescence, flow cytometry, 3 h; stronger effect = higher value; zero means same as solvent-only cells;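 active = fluorescence span over the dose series, or activity score, above about 33, limit read from the data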
s288c autofl DR – TOR screen hit shows autofluorescence in yeast s288c | shares compounds with LAP4 TOR yeast | S. cerevisiae s288c parental, compound autofluorescence, flow cytometry, 3 h | fluorescence change (span) at 33 µM | 110 tested, under 10 active | AID 488829;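 active = fluorescence change span, or the activity score built from it, above 25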
TORC1 bypass gr – wildtype yeast growth loss with TORC1 bypass cells unaffected | shares compounds with LAP4 TOR yeast | S. cerevisiae BY4741 spot growth rating, 48-72 h; stronger effect = lower value | growth rating (0-3) at 30 µM | 120 tested, under 10 active | AID 504456;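 active = growth rating at most 1 for wild type yeast while the TORC1 bypass strain still grows fully, rated 3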
Large screens that a line does not name were inactive (follow-up assays come after a bar, where shown). In the library only some 0.89% were active in any assay of this set; here they are far more common.

C=CCNC(=O)/C(C#N)=C/c1ccc(OS(=O)(=O)c2ccc(C)cc2)c(OC)c1	LAP4 TOR yeast 185.6 | LAP4-GFP pick2 inactive | MEP2-GFP pick2 inactive | RPL19A GFP CP2 inactive | CIT2-GFP pick2 inactive | AGP1 GFP CP2 inactive
COc1ccc(-c2cc(C)no2)cc1S(=O)(=O)Nc1cccc(CN2CCCC2)c1	none
CN(Cc1ccccc1)S(=O)(=O)c1ccc(NC(=O)c2ccccc2C(=O)O)cc1	none
O=[N+]([O-])c1cc(Cl)c2cccnc2c1O	LAP4 TOR yeast 201.6 | Yeast autofluor inactive | s288c autofl DR inactive | TORC1 bypass gr inactive
Cc1ccc(S(=O)(=O)N2CCCC2C(=O)NCc2ccncc2)cc1 (stereo unspecified)	CIT2 TOR yeast 161 | LAP4-GFP pick2 inactive | MEP2-GFP pick2 inactive | RPL19A GFP CP2 inactive | CIT2-GFP pick2 inactive | AGP1 GFP CP2 inactive | Yeast autofluor inactive
O=[N+]([O-])c1nn(-c2ccccc2)[n+]([O-])c1N1CCN(c2ccccc2F)CC1	none
O=C1C(Cl)=C(N2CCCCCC2)C(=O)N1c1ccccc1Cl	none
CCN1CCN(C(=O)c2ccc(C)c(S(=O)(=O)Nc3cccc(C)c3)c2)CC1	CIT2 TOR yeast 166.0 | LAP4-GFP pick2 inactive | MEP2-GFP pick2 inactive | RPL19A GFP CP2 inactive | CIT2-GFP pick2 inactive | AGP1 GFP CP2 inactive
On1ccccc1=S	LAP4 TOR yeast 260 | LAP4-GFP pick2 181 | MEP2-GFP pick2 inactive | RPL19A GFP CP2 inactive | CIT2-GFP pick2 inactive | AGP1 GFP CP2 inactive | Yeast autofluor inactive
Cc1cc(C)nc(-n2ncc3c2CC(c2cccc(Cl)c2)CC3=O)n1 (stereo unspecified)	none
O=C(Cn1cccc1C(=O)c1ccccc1)NCCC1=CCCCC1	none | LAP4-GFP pick2 inactive | MEP2-GFP pick2 inactive | RPL19A GFP CP2 inactive | CIT2-GFP pick2 inactive | AGP1 GFP CP2 inactive
COc1ccc(CCN2CC(C(=O)Nc3cc(F)ccc3F)CC2=O)cc1OC (stereo unspecified)	none
O/C=c1\ccc2cccc3nc(C(F)(F)F)nc1c23	CIT2 TOR yeast 242, MEP2-GFP yeast 233, LAP4 TOR yeast 173 | Yeast autofluor inactive
CN(O)/C=c1/ccc2c(n1)C(=O)C=CC=2	LAP4 TOR yeast 275 | Yeast autofluor inactive
O=C1C=CC(=O)N1c1ccc(OC(F)F)cc1	LAP4 TOR yeast 152 | LAP4-GFP pick2 206 | MEP2-GFP pick2 inactive | RPL19A GFP CP2 inactive | CIT2-GFP pick2 inactive | AGP1 GFP CP2 inactive | Yeast autofluor inactive
CC1(C)C(=O)Nc2ccccc2N1C(=O)COc1ccccc1C#N	LAP4 TOR yeast 158 | LAP4-GFP pick2 inactive | MEP2-GFP pick2 inactive | RPL19A GFP CP2 inactive | CIT2-GFP pick2 inactive | AGP1 GFP CP2 inactive
Oc1c(Br)cc(Br)cc1C=Nc1cccnc1	none | LAP4-GFP pick2 inactive | MEP2-GFP pick2 inactive | RPL19A GFP CP2 inactive | CIT2-GFP pick2 inactive | AGP1 GFP CP2 inactive
COC(=O)Cn1cc(/C=C/c2cc[n+](C)cc2)c2ccccc21	none
CCC(=O)Oc1oc(-c2ccccc2)nc1C=Nc1ccc(C)cc1	none | Yeast autofluor inactive
Cn1cc(Br)c(C(=O)N/N=C/c2cc3ccccc3nc2Cl)n1	none
O=[N+]([O-])c1cccc(/C=N/Nc2nc(NCc3ccccc3)nc(N3CCOCC3)n2)c1O	none
O=C(O)CNC(=O)c1ccc(OC(F)F)cc1	none
CC(C)C(NS(=O)(=O)c1ccccc1)C(=O)N1CCCC1 (stereo unspecified)	none
COc1ccccc1-n1c(=O)c2c3c(sc2n2c(=S)[nH]nc12)CCC3	none
COc1ccc2c(c1)c(/C=C/c1cc[n+](C)cc1)cn2C	CIT2 TOR yeast 196, MEP2-GFP yeast 214 | Yeast autofluor inactive
O=[N+]([O-])c1cc(F)c2cccnc2c1O	LAP4 TOR yeast 185 | Yeast autofluor inactive
CN(C)/C=C1/Sc2ccccc2C1=O	none
CC(=O)Oc1ccc2c(c1)Oc1cc(OC(C)=O)ccc1C21OC(=O)c2ccccc21	CIT2 TOR yeast 164.1, MEP2-GFP yeast 230.2, LAP4 TOR yeast 206.4 | LAP4-GFP pick2 inactive | MEP2-GFP pick2 174.7 | RPL19A GFP CP2 inactive | CIT2-GFP pick2 403.3 | AGP1 GFP CP2 inactive
Cc1ccc(C(=O)OCCOc2cccc(Cl)c2)cc1S(=O)(=O)N1CCOCC1	none
CCOc1ccc(NC2=NCC(=O)N2CCc2ccccc2)cc1	none
C=CC[C@@H](CC(=O)OC(C)(C)C)C(=O)OC[C@@H]1CCCN1C(=O)[C@@H](CC=C)CC(=O)N[C@H](CO)Cc1ccccc1	LAP4 TOR yeast 198 | LAP4-GFP pick2 inactive | MEP2-GFP pick2 inactive | RPL19A GFP CP2 inactive | CIT2-GFP pick2 inactive | AGP1 GFP CP2 inactive
Clc1cc2cccnc2c2ncccc12	LAP4 TOR yeast 168 | LAP4-GFP pick2 inactive | MEP2-GFP pick2 inactive | RPL19A GFP CP2 inactive | CIT2-GFP pick2 inactive | AGP1 GFP CP2 inactive
CCC(=O)Oc1oc(-c2ccccc2)nc1C=Nc1ccccc1OC	none | Yeast autofluor inactive

Screening results: PubChem, NMMLSC
